Laboratory results as given in PubChem BioAssay AID1159580 (chemical genetic matrix, 2015).
“And” between values parts separate entries of the source, which are not always exact repeats. Equal values may be shown once. The campaign covered roughly 5,500 compounds. About 2,000 (36%) were called active. Inconclusive results (about 18%) are left out. Cut-off read from the data, not from the text of the source: active = normalized growth mostly below about 0.91 (no sharp cut-off); inconclusive = no clear call, values can overlap the other calls; inactive = mostly above about 0.92. The list shows a part of the results.

Test: chemical genetic growth profiling, strain panel (AID 1159580);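 note: tested at 20 µM; growth read once vehicle control cultures reached saturation at 30 °C; 1 = growth at the plate median or of vehicle wells; lower values mean less growth of the strain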
Details: S. cerevisiae deletion strains, growth OD

Measured: normalized growth

CC[C@@]1(O)C[C@H](O)c2c(cc3c(c2O)C(=O)c2c(O)ccc(O)c2C3=O)[C@H]1C(=O)OC
inactive: locus YAL026C, strain drs2, stronger effect = lower value 0.936 | locus YBR021W, strain FUR4, stronger effect = lower value 1.06 | locus YBR023C, strain chs3, stronger effect = lower value 0.924 | locus YBR171W, strain sec66, stronger effect = lower value 1.02 | locus YBR229C, strain ROT2, stronger effect = lower value 0.931 | locus YBR279W, strain paf1, stronger effect = lower value 0.964 | locus YCL069W, strain vba3, stronger effect = lower value 0.993 | locus YCR088W, strain abp1, stronger effect = lower value 0.963 | locus YDL005C, strain med2, stronger effect = lower value 1.01 | locus YDL040C, strain nat1, stronger effect = lower value 0.967 | locus YDR001C, strain nth1, stronger effect = lower value 1 | locus YDR159W, strain sac3, stronger effect = lower value 0.873 | locus YDR297W, strain sur2, stronger effect = lower value 0.94 | locus YDR334W, strain swr1, stronger effect = lower value 1.01 | locus YDR335W, strain msn5, stronger effect = lower value 0.961 | locus YDR392W, strain spt3, stronger effect = lower value 0.799 | locus YEL003W, strain gim4, stronger effect = lower value 0.958 | locus YEL037C, strain rad23, stronger effect = lower value 0.997 | locus YEL061C, strain CIN8 (second series), stronger effect = lower value 1.01 | locus YER110C, stronger effect = lower value 0.98 | locus YER111C, strain swi4, stronger effect = lower value 1.03 | locus YER155C, strain BEM2 (second series), stronger effect = lower value 1.06 | locus YGL078C, strain dbp3, stronger effect = lower value 0.935 | locus YGL167C, strain pmr1, stronger effect = lower value 0.976 | locus YGL173C, strain kem1, stronger effect = lower value 0.906 | locus YGL227W, strain vid30, stronger effect = lower value 1.01 | locus YGL240W, strain doc1, stronger effect = lower value 0.894 | locus YGR252W, strain gcn5, stronger effect = lower value 0.832 | locus YHR013C, strain ard1, stronger effect = lower value 1 | locus YHR030C, strain SLT2, stronger effect = lower value 0.97 | locus YHR079C, strain IRE1, stronger effect = lower value 0.984 | locus YHR142W, strain chs7, stronger effect = lower value 0.883 | locus YJL129C, strain trk1, stronger effect = lower value 0.989 | locus YJL154C, strain vps35, stronger effect = lower value 0.996 | locus YJL168C, strain set2, stronger effect = lower value 0.942 | locus YJR066W, strain TOR1, stronger effect = lower value 0.941 | locus YKR026C, strain gcn3, stronger effect = lower value 0.994 | locus YKR091W, strain srl3, stronger effect = lower value 1 | locus YLL001W, strain dnm1, stronger effect = lower value 0.953 | locus YLL026W, stronger effect = lower value 0.956 | locus YLL041C, strain sdh2, stronger effect = lower value 0.982 | locus YLR102C, strain apc9, stronger effect = lower value 0.984 | locus YLR113W, strain HOG1, stronger effect = lower value 0.971 | locus YLR342W, strain FKS1 (second series), stronger effect = lower value 0.857 | locus YLR342W, strain FKS1, stronger effect = lower value 0.958 | locus YLR357W, strain rsc2, stronger effect = lower value 1.01 | locus YLR370C, strain arc18, stronger effect = lower value 0.96 | locus YLR371W, strain rom2, stronger effect = lower value 0.991 | locus YLR384C, strain iki3, stronger effect = lower value 1.02 | locus YML120C, strain ndi1, stronger effect = lower value 0.962 | locus YMR125W, strain sto1, stronger effect = lower value 1.08 | locus YMR129W, stronger effect = lower value 0.997 | locus YMR205C, strain PFK2, stronger effect = lower value 0.983 | locus YMR231W, strain pep5, stronger effect = lower value 1.01 | locus YMR307W, strain GAS1, stronger effect = lower value 0.641 | locus YNL071W, strain lat1, stronger effect = lower value 0.932 | locus YNL183C, strain NPR1, stronger effect = lower value 0.929 | locus YNL322C, strain KRE1 (second series), stronger effect = lower value 0.919 | locus YNR049C, strain mso1, stronger effect = lower value 0.976 | locus YOL012C, strain htz1 0.287 | locus YOR001W, strain rrp6, stronger effect = lower value 0.943 | locus YOR080W, strain dia2, stronger effect = lower value 0.941 | locus YOR231W, strain MKK1, stronger effect = lower value 0.981 | locus YOR265W, strain rbl2, stronger effect = lower value 0.938 | locus YOR290C, strain snf2, stronger effect = lower value 0.911 | locus YOR316C, strain cot1, stronger effect = lower value 1 | locus YPL078C, strain atp4, stronger effect = lower value 0.961 | locus YPL240C, strain hsp82, stronger effect = lower value 0.979 | locus YPL256C, strain CLN2, stronger effect = lower value 0.995 | locus YPR119W, strain clb2, stronger effect = lower value 0.952
active: locus YAL013W, strain DEP1, stronger effect = lower value 0.495 | locus YAL021C, strain ccr4, stronger effect = lower value 0.768 | locus YAL030W, strain snc1, stronger effect = lower value 0.908 | locus YBL061C, strain skt5, stronger effect = lower value 0.89 | locus YBR009C, strain hhf1, stronger effect = lower value 0.805 | locus YBR231C, strain swc5, stronger effect = lower value 0.751 | locus YCL011C, strain gbp2, stronger effect = lower value 0.874 | locus YCL016C, strain dcc1, stronger effect = lower value 0.607 | locus YCL029C, strain bik1, stronger effect = lower value 0.873 | locus YDL035C, strain GPR1, stronger effect = lower value 0.779 | locus YDL074C, strain BRE1, stronger effect = lower value 0.588 | locus YDL101C, strain DUN1, stronger effect = lower value 0.659 | locus YDL134C, strain PPH21, stronger effect = lower value 0.622 | locus YDL185W, strain tfp1, stronger effect = lower value 0.774 | locus YDL192W, strain arf1, stronger effect = lower value 0.735 | locus YDR069C, strain doa4, stronger effect = lower value 0.896 | locus YDR101C, strain arx1, stronger effect = lower value 0.848 | locus YDR137W, strain rgp1, stronger effect = lower value 0.707 | locus YDR150W, strain NUM1, stronger effect = lower value 0.879 | locus YDR162C, strain NBP2, stronger effect = lower value 0.414 | locus YDR195W, strain ref2 1.28 [resistant] | locus YDR318W, strain mcm21, stronger effect = lower value 0.861 | locus YDR388W, stronger effect = lower value 0.811 | locus YDR502C, strain sam2, stronger effect = lower value 0.7 | locus YEL061C, strain CIN8, stronger effect = lower value 0.7 | locus YER015W, strain faa2, stronger effect = lower value 0.894 | locus YER016W, strain bim1, stronger effect = lower value 0.909 | locus YER155C, strain BEM2, stronger effect = lower value 0.638 | locus YER167W, strain BCK2, stronger effect = lower value 0.713 | locus YFR010W, strain ubp6, stronger effect = lower value 0.894 | locus YGL086W, strain mad1, stronger effect = lower value 0.718 | locus YGL248W, strain PDE1, stronger effect = lower value 0.682 | locus YGL253W, strain hxk2, stronger effect = lower value 0.825 | locus YGR135W, strain pre9, stronger effect = lower value 0.818 | locus YHR027C, strain rpn1, stronger effect = lower value 0.713 | locus YHR079C, strain IRE1 (second series), stronger effect = lower value 0.856 | locus YHR094C, strain hxt1, stronger effect = lower value 0.88 | locus YHR129C, strain ARP1, stronger effect = lower value 0.638 | locus YHR200W, strain rpn10, stronger effect = lower value 0.771 | locus YIL066C, strain RNR3, stronger effect = lower value 0.421 | locus YIL073C, strain SPO22, stronger effect = lower value 0.593 | locus YIL125W, strain kgd1, stronger effect = lower value 0.861 | locus YIR030C, strain dcg1, stronger effect = lower value 0.908 | locus YJL092W, strain hpr5, stronger effect = lower value 0.734 | locus YJL095W, strain BCK1 (second series), stronger effect = lower value 0.912 | locus YJL115W, strain asf1, stronger effect = lower value 0.394 | locus YJL134W, strain LCB3, stronger effect = lower value 0.905 | locus YJL164C, strain tpk1, stronger effect = lower value 0.887 | locus YJL166W, strain qcr8, stronger effect = lower value 0.838 | locus YJL187C, strain SWE1 (second series), stronger effect = lower value 0.344 | locus YJR043C, strain POL32, stronger effect = lower value 0.696 | locus YKL009W, strain mrt4, stronger effect = lower value 1.54 [resistant] | locus YKL085W, strain MDH1 (second series), stronger effect = lower value 0.818 | locus YKL085W, strain MDH1, stronger effect = lower value 0.818 | locus YKL160W, strain elf1, stronger effect = lower value 0.9 | locus YKR001C, strain vps1, stronger effect = lower value 0.354 | locus YLR027C, strain aat2, stronger effect = lower value 0.869 | locus YLR039C, strain RIC1, stronger effect = lower value 0.395 | locus YLR058C, strain SHM2, stronger effect = lower value 0.643 | locus YLR221C, strain rsa3, stronger effect = lower value 0.901 | locus YLR258W, strain gsy2, stronger effect = lower value 0.9 | locus YLR262C, strain YPT6 (second series), stronger effect = lower value 0.795 | locus YLR268W, strain sec22, stronger effect = lower value 0.545 | locus YLR320W, strain mms22, stronger effect = lower value 0.216 | locus YLR418C, strain cdc73, stronger effect = lower value 0.56 | locus YML016C, strain PPZ1, stronger effect = lower value 0.815 | locus YML032C, strain rad52, stronger effect = lower value 0.175 | locus YML124C, strain tub3, stronger effect = lower value 0.808 | locus YMR058W, strain fet3, stronger effect = lower value 0.815 | locus YMR078C, strain ctf18, stronger effect = lower value 0.335 | locus YMR223W, strain ubp8, stronger effect = lower value 0.602 | locus YNL067W, strain RPL9B, stronger effect = lower value 0.691 | locus YNL209W, strain ssb2, stronger effect = lower value 0.895 | locus YNL233W, strain BNI4, stronger effect = lower value 0.511 | locus YNL248C, strain rpa49, stronger effect = lower value 0.706 | locus YNL250W, strain rad50, stronger effect = lower value 0.144 | locus YNL271C, strain bni1, stronger effect = lower value 0.885 | locus YNL298W, strain CLA4, stronger effect = lower value 0.891 | locus YNL307C, strain MCK1, stronger effect = lower value 0.785 | locus YNL322C, strain KRE1, stronger effect = lower value 0.751 | locus YNR052C, strain pop2, stronger effect = lower value 0.666 | locus YOL147C, strain pex11, stronger effect = lower value 0.802 | locus YOR061W, strain CKA2, stronger effect = lower value 0.793 | locus YOR069W, strain VPS5, stronger effect = lower value 0.577 | locus YOR070C, strain gyp1, stronger effect = lower value 0.877 | locus YOR083W, strain WHI5, stronger effect = lower value 0.806 | locus YOR106W, strain vam3, stronger effect = lower value 0.593 | locus YOR136W, strain idh2, stronger effect = lower value 0.877 | locus YOR144C, strain elg1, stronger effect = lower value 0.812 | locus YOR184W, strain ser1, stronger effect = lower value 0.426 | locus YOR270C, strain vph1, stronger effect = lower value 0.409 | locus YPL051W, strain arl3, stronger effect = lower value 0.685 | locus YPL055C, strain LGE1, stronger effect = lower value 0.146 | locus YPL106C, strain sse1, stronger effect = lower value 1.21 [resistant] | locus YPR141C, strain kar3, stronger effect = lower value 0.912 | locus YPR163C, strain tif3, stronger effect = lower value 0.72 | locus YPR167C, strain met16, stronger effect = lower value 0.597 | strain wtn01, stronger effect = lower value 0.703
0.21 (active) and 0.986 (inactive): locus YJL095W, strain BCK1, stronger effect = lower value
